Results filed as inconclusive are left out. The source made the active and inactive calls. Unless noted, the rule behind the calls is not given here.
Legend:
[1] = compounds altering circadian rhythm period length – cell-based, LOPAC library, luminescence reporter (AID 2774); conditions: circadian reporter cells, at 7 µM, actives lie on both sides;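 note: values are relative to mean of DMSO wells on each plate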
[2] = system: Hepatitis C virus NS3 helicase; assay: blockers of NS3h binding to ssDNA – biochemical, fluorescence polarization, LOPAC1280 library, primary screen (AID 687035; in the data active = inhibition above about 37%); conditions: Purified HCV NS3 helicase, Cy5-dT15 ssDNA binding fluorescence polarization; stronger effect = higher value; concentration not given here
[3] = compounds altering Cy5-DNA-NS3h complex signal – biochemical, LOPAC1280, artefact control for HCV NS3 helicase inhibitor project (AID 687037); conditions: Cy5-DNA-NS3h complex fluorescence interference counterscreen
[4] = viability loss with induced miR-34 in A549 – imaging, A549 dox-inducible miR-34, nuclei and caspase counts, primary screen (AID 1347080;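 active = compounds whose cell count with miR-34 switched on is under 0.7 times the count with it off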); conditions: A549 miR-34 inducible, Hoechst nuclei count, 48 h
[5] = blockers of cellular phospholipid synthesis – cell-based, LOPAC library, screen 4, primary screen (AID 1347384); conditions: animal cells, phospholipid biosynthesis inhibition screen; at 10 µM
[6] = galactose survival enhancers in mitochondrial complex I cybrids – cell-based, galactose medium, ATP luminescence, primary screen (AID 1645843;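 active = z-score of at least 1.8 in each of two replicates, scored against plate mean and spread of sample wells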;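 note: positive z means more ATP and so rescue of galactose-driven cybrid death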); conditions: complex I mutant cybrid cells, 72 h, stronger effect = higher value
[7] = P. berghei load reduction in hepatocytes – cell-based, HepG2, luciferase luminescence, HepG2 viability, primary screen (AID 624349; in the data active = parasite load remaining mostly below about 12%, no sharp cut-off; inactive = mostly above about 10%;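 note: 100% = mean of DMSO negative control wells on the same plate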); conditions: P. berghei liver stage in HepG2, luciferase luminescence, concentration not given here; parasite load remaining: stronger effect = lower value; viability: measured here: HepG2 viability without parasites
[8] = target: ATP-dependent translocase ABCB1 (Homo sapiens) (UniProt P08183); assay: P-glycoprotein substrate transport blockade – cell-based (AID 377; in the data active = fluorescence slope change above about 50%); conditions: MDR1-expressing cells, fluorescent substrate accumulation slope; stronger effect = higher value; concentration not given here
[9] = stronger effect = lower value, cell number ratio, induced over uninduced
[10] = measured here: relative caspase fold change +Dox/-Dox
[11] = measured here: total cells with miR-34 induction, stronger effect = lower value
[12] = measured here: total cells without miR-34 induction

Chain of ATP-dependent translocase ABCB1 (Homo sapiens) (P08183 whole entry, looked up): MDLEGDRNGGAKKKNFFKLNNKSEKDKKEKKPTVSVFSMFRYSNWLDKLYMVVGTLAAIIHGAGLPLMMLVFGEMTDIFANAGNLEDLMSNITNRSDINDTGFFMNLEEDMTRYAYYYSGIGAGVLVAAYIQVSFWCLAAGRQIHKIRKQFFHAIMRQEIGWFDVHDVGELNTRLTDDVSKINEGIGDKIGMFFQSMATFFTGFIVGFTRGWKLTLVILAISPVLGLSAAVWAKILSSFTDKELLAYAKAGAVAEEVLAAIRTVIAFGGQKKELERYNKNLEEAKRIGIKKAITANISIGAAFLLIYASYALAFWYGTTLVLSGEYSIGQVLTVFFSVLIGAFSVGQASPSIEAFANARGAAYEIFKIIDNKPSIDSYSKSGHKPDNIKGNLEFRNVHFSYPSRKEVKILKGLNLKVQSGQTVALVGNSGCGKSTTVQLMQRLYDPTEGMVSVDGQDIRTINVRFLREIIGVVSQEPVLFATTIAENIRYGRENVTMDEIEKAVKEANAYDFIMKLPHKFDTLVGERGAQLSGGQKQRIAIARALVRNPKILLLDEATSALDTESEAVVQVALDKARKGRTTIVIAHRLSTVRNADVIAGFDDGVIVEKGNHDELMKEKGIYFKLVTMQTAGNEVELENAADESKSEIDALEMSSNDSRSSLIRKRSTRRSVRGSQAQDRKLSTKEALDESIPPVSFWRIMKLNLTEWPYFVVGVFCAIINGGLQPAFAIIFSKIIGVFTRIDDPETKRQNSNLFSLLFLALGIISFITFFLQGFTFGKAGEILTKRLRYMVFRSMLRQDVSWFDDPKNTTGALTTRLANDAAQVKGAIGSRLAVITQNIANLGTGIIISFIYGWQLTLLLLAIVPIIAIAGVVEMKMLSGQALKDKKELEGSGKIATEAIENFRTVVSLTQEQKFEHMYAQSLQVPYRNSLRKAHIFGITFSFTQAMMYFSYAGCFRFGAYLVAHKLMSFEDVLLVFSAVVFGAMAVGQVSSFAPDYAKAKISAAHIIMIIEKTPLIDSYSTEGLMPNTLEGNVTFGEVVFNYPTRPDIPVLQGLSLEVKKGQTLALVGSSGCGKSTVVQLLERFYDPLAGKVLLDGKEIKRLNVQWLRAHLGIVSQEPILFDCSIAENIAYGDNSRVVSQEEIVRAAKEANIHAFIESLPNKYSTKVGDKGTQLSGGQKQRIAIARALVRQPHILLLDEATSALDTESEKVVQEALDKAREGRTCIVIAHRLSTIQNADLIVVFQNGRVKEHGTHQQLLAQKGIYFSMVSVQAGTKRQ

| SMILES | period change [1] | inhibition [2] | fluorescence ratio (interference) [3] | fold change [4, 9] | fold change [4, 10] | cell count [4, 11] | cell count [4, 12] | outcome [5] | z-score [6] | parasite load remaining [7] | viability [7] | fluorescence slope change [8] |
| --- | --- | --- | --- | --- | --- | --- | --- | --- | --- | --- | --- | --- |
| Fc1ccc(CN(C2=NCCN2)c2c(Cl)cccc2Cl)cc1 | -0.015 h (inactive) | 1% (inactive) | 1 (inactive) | 0.978 (inactive) | 0.985 | 8870 | 9060 | inactive | -0.75 (inactive) |  |  |  |
| O=c1ccn([C@@H]2O[C@H](COP(=O)(O)OP(=O)(O)O)[C@@H](O)[C@H]2O)c(=O)[nH]1 | 0.165 h (inactive) | -1% (inactive) | 1 (inactive) | 0.992 (inactive) | 1.43 | 9420 | 9500 | inactive | 0.745 (inactive) |  |  |  |
| O=C1CCC(c2ccc(-n3ccnc3)cc2)=NN1 | -0.075 h (inactive) | -1% (inactive) | 1 (inactive) | 1.07 (inactive) | 0.666 | 10200 | 9510 | inactive | -0.165 (inactive) |  |  |  |
| Oc1ccc(C2CNCc3sccc32)cc1O (stereo not drawn) | 0.045 h (inactive) | 5% (inactive) | 1 (inactive) | 0.942 (inactive) | 1.38 | 10000 | 10600 | inactive | -1.29 (inactive) |  |  |  |
| CC(O)C(O)[C@H]1CNc2nc(N)[nH]c(=O)c2N1 (stereo partly drawn) | -0.26 h (inactive) | -4% (inactive) | 1 (inactive) | 0.979 (inactive) | 1.26 | 10500 | 10800 | inactive | 0.515 (inactive) |  |  |  |
| O=c1[nH]ccc2c(O)cccc12 | 0.03 h (inactive) | -3% (inactive) | 0.9 (inactive) | 1.09 (inactive) | 1.24 | 10100 | 9200 | inactive | 0.02 (inactive) |  |  |  |
| CCCCN(CC)c1nc(C)nc2c1c(C)cn2-c1c(C)cc(C)cc1C |  |  |  | 1.08 (inactive) | 0.964 | 6200 | 5770 | inactive | -1.29 (inactive) |  |  |  |
| COc1cc(OC)cc(-c2cc3cnc(N)nc3nc2NC(=O)NC(C)(C)C)c1 |  |  |  | 1.04 (inactive) | 2.01 | 4510 | 4320 | inactive | 0.34 (inactive) |  |  |  |
| O=C(c1cc(O)c(O)c([N+](=O)[O-])c1)c1ccccc1F | 0.055 h (inactive) | 5% (inactive) | 0.9 (inactive) | 1.18 (inactive) | 1.45 | 7010 | 5940 | inactive | -0.165 (inactive) |  |  |  |
| CC1=C(C(=O)O)N2C(=O)[C@@H](NC(=O)C(N)C3=CCC=CC3)[C@H]2SC1 (stereo partly drawn) | -0.045 h (inactive) | 0% (inactive) | 1 (inactive) | 1.02 (inactive) | 1.79 | 10500 | 10300 | inactive | -0.29 (inactive) |  |  |  |
| CN1C2CCC1CC(OC(=O)C(O)c1ccccc1)C2 (stereo not drawn) | 0.16 h (inactive) |  |  | 1.02 (inactive) | 1.06 | 10900 | 10700 | inactive | 0.155 (inactive) |  |  |  |
| COc1cc(OC)c(/C=C2/C(=O)Nc3ccccc32)c(OC)c1 | -0.54 h (inactive) | -1% (inactive) | 1 (inactive) | 1.2 (inactive) | 0.628 | 2100 | 1750 | inactive | -1.29 (inactive) | 35.9% (inactive) | 78.8% |  |
| CN1CC(O)C(O)C(O)C1CO (stereo not drawn) | 0.06 h (inactive) | -3% (inactive) | 1 (inactive) | 0.95 (inactive) | 1.01 | 10300 | 10800 | inactive | 0.28 (inactive) |  |  |  |
| NCC1OC(O[C@@H]2[C@H](O)C(OC3C(O)C(N)CC(N)C3OC3OC(CO)C(O)C(O)C3N)O[C@@H]2CO)C(N)C(O)C1O (stereo partly drawn) | 0.005 h (inactive) | 0% (inactive) | 1 (inactive) | 0.998 (inactive) | 1.38 | 9490 | 9510 | inactive | 0.61 (inactive) |  |  | 14.4% (inactive) |
| Fc1ccc2[nH]c(CN3CCN(c4ccccn4)CC3)cc2c1 |  |  |  | 0.975 (inactive) | 1.18 | 8710 | 8930 | inactive | -1.13 (inactive) |  |  |  |
| O=C(NOCC1CC1)c1cc(Br)c(F)c(F)c1Nc1ccc(I)cc1Cl |  |  |  | 1.16 (inactive) | 1.35 | 1380 | 1180 | inactive | -1.36 (inactive) |  |  |  |
| Nc1nc2ccc(Cl)cc2n2c(-c3ccccc3)nnc12 |  |  |  | 1.08 (inactive) | 0.972 | 11200 | 10300 | inactive | 1.13 (inactive) |  |  |  |
| Nc1cc(Cl)c(NC2=NCCN2)c(Cl)c1 | 0.07 h (inactive) | -4% (inactive) | 0.9 (inactive) | 1.02 (inactive) | 1.68 | 11100 | 10900 | inactive | 0.705 (inactive) |  |  |  |

Reference: PubChem BioAssay
